About 83,000 compounds went through this panel and 20% of them were active in at least one assay; those are over-represented in the sample as a whole.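 How to read the values: 0–100, growth inhibition (40 = 60% inhibited); 0, no net growth; -100 to 0, cell death (-40 = 40% of starting cells died; -100 = all dead).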 Values without a mark were called inactive. Calls of active or inactive are those of the source. How the source made its calls: active means growth percent below 10; inactive means the rest.
Columns and labels:
Assay in all cases: NCI-60 one-dose screen, 48 h (100 = growth as untreated, 0 = no growth, -100 = all killed)
Details in all cases: 10 µM unless noted
HCT-15 colon = test system: HCT-15 colon
HT29 colon = test system: HT29 colon
SNB-75 CNS = test system: SNB-75 CNS
SNB-19 CNS = test system: SNB-19 CNS
U251 CNS = test system: U251 CNS
PC-3 prostate = test system: PC-3 prostate
SK-MEL-5 melanoma = test system: SK-MEL-5 melanoma
UACC-62 melanoma = test system: UACC-62 melanoma
SK-MEL-28 melanoma = test system: SK-MEL-28 melanoma
LOX IMVI melanoma = test system: LOX IMVI melanoma

Structure (SMILES) | growth (HCT-15 colon) | growth (HT29 colon) | growth (SNB-75 CNS) | growth (SNB-19 CNS) | growth (U251 CNS) | growth (PC-3 prostate) | growth (SK-MEL-5 melanoma) | growth (UACC-62 melanoma) | growth (SK-MEL-28 melanoma) | growth (LOX IMVI melanoma)
COc1ccc2c(c1)C/C(=C\c1cc(-c3ccc4c(c3)OCO4)n[nH]1)C2=O | 90.3% | 127% | 55.1% | 92.5% | 94.8% | 71.6% | 88.5% | 90.3% | 104% | –
Clc1ccc(Cn2cc(-c3nc4ccc(Br)nc4n3Cc3ccc(Cl)cc3)c3cccnc32)cc1 | 87.2% | 96.3% | 64.1% | 89.2% | 94.8% | 65.7% | 74.3% | – | – | 85.4%
CCN1CCN(C(=O)[C@]23CCC(C)(C)C[C@H]2C2=CC[C@@H]4[C@@]5(C)CC/C(=N/O)C(C)(C)[C@@H]5CC[C@@]4(C)[C@]2(C)CC3)CC1 | 15.4% | 28.3% | 59.3% | 70.4% | 38% | 39.6% | 86.5% | 87.9% | 73.2% | –
C=C1C(=O)O[C@H]2[C@H]1CC/C(Cn1cc(-c3ccc(F)cc3)nn1)=C\CC[C@@]1(C)O[C@@H]21 | -78.8% (active) | -84.8% (active) | 85.5% | 66.8% | 20.7% | 28.5% | 36.3% | – | – | -89.3% (active)
COc1cc(-c2cc3ncccc3c3nc(N)c4cccnc4c23)cc(OC)c1OC | 21.5% | 4.14% (active) | 6.07% (active) | 44.5% | 18.9% | 22% | 15.8% | – | – | 24.1%
COc1cccc(-c2nn(-c3ccccc3)cc2-c2ccnc(NCCNS(=O)(=O)c3ccc(C(F)(F)F)cc3)c2)c1 | 11.9% | -14.6% (active) | 46.8% | 21.8% | 15.4% | 5.74% (active) | -94.7% (active) | – | – | 4.44% (active)
Nc1c(C(=O)Nc2cccc3ccccc23)sc2nc3c(cc12)CCCC3 | 26.8% | 2.73% (active) | 37.9% | 39.2% | 25.4% | 39.9% | 28.2% | – | – | 38.6%
N#Cc1cnc2cc(OC[C@@H](O)CO)c(NC(=O)CC3CSSC3)cc2c1Nc1ccc(OCc2cccc(F)c2)c(Cl)c1 | 22% | -81.6% (active) | -88% (active) | -66% (active) | -70.2% (active) | -82.3% (active) | -97% (active) | – | – | -84.2% (active)
Nc1ccc(Cl)cn1 | 98.6% | 96.9% | 80.2% | 107% | 94.3% | 90% | 103% | – | – | 92.7%
C=C(C)[C@@H]1CC[C@]2(C(=O)N3CCCNCC3)CC[C@]3(C)[C@H](CC[C@@H]4[C@@]5(C)CCC(=O)C(C)(C)[C@@H]5CC[C@]43C)[C@@H]12 | 84.1% | 61% | 56.9% | 91.2% | 78% | 78.3% | 94.1% | 99.1% | 103% | –
COc1c(N)c2c(c([N+](=O)[O-])c1OC)C(=O)OC2 | 105% | 102% | 98.7% | 102% | 110% | 96.7% | 113% | 102% | 108% | –
COc1cccc(-c2nn(-c3ccccc3)cc2-c2ccnc(NCCNS(=O)(=O)c3ccc(Cl)cc3)c2)c1 | 24.1% | 11.6% | 66.2% | 46% | 31.2% | 10.6% | -13.7% (active) | – | – | 24.5%
Oc1ccc(CCC2CCCC(CCc3ccc(OCCF)cc3)N2)cc1 (stereo not drawn) | 88.1% | 87.2% | 78.7% | 101% | 85.8% | 87.8% | 90% | – | – | 98.7%
O=C(/C=C/c1cccc2ccccc12)Nc1ncc(Cc2ccccc2)s1 | 12.2% | 14.1% | -17.2% (active) | 9.85% (active) | 1.44% (active) | 30.3% | 10.6% | 15.9% | 44.1% | –
c1ccc(CN2C(c3ccccc3)=Nc3ccccc3C2c2c[nH]c3ccccc23)cc1 (stereo not drawn) | 35.6% | 15.1% | 59.2% | 49.1% | 35.7% | 29.8% | 42.4% | – | – | 15.4%
CCc1cccc(CC)c1NC(=O)c1sc2nc3c(cc2c1N)CCCC3 | 55% | 77.4% | 54.2% | 71.3% | 73.4% | 63% | 63.9% | – | – | 75.2%
COc1cccc(-c2nn(-c3ccccc3)cc2-c2ccnc(NCCCNS(=O)(=O)c3ccc(C(F)(F)F)cc3)c2)c1 | 22.3% | -6.28% (active) | 47.4% | 38% | 27.1% | 12.9% | -54.2% (active) | – | – | 36%
COC(=O)[C@]12CC[C@@H](C)[C@H](C)[C@@H]1C1=CC[C@@H]3[C@@]4(C)C(c5ncon5)=C[C@@](C)(CO)C4=CC[C@@]3(C)[C@]1(C)CC2 | -64.9% (active) | -68.2% (active) | 55.5% | 6.01% (active) | -59.5% (active) | -12.7% (active) | -71.6% (active) | – | – | -93.7% (active)
Cn1c2ccccc2c2c3c(c4c5cccnc5[nH]c4c21)C(=O)N(O)C3=O | 67.4% | 28.9% | 61% | 38.1% | 21% | 42.4% | 12.7% | – | – | 2.63% (active)
COc1ccc(NC(=O)c2ccoc2COc2ccccc2)cc1 | 89% | 107% | 87.2% | 89.6% | 96.1% | 91.3% | 100% | 82.7% | 94.6% | –
O=S(=O)(NCCNc1cc(-c2cn(-c3ccccc3)nc2-c2cccc(O)c2)ccn1)c1ccc(Br)cc1 | 5.6% (active) | 4.7% (active) | 43.7% | 41.3% | 22.5% | 15.6% | 11.5% | – | – | 20%
COc1ccc2c3c(c4ccccc4cc13)C(=O)N(CCN(C)CCN)C2=O | -67.1% (active) | -65.2% (active) | 8.84% (active) | -36.9% (active) | -86.3% (active) | -63.2% (active) | -98% (active) | – | – | -84.8% (active)
N#Cc1cnc2cc(OC[C@@H](O)CO)c(NC(=O)C3CCCC3)cc2c1Nc1ccc(OCc2cccc(F)c2)c(Cl)c1 | 29.4% | -11.3% (active) | -0.333% (active) | 65.3% | 61.9% | -58.9% (active) | 61.5% | – | – | -84.8% (active)
O=S(=O)(NCCNc1cc(-c2cn(-c3ccccc3)nc2-c2cccc(O)c2)ccn1)c1ccc(F)cc1 | 6.55% (active) | 1.75% (active) | 45.6% | 46.5% | 17.4% | 15.1% | -12% (active) | – | – | 27.7%
Cn1cnc2c1c(=O)n(CCC(=O)Nc1ccc(F)cc1)c(=O)n2C | 104% | 86.6% | 94.6% | 105% | 96.2% | 91.1% | 107% | – | – | 102%
O=[N+]([O-])c1cc(S(=O)(=O)c2ccc(F)c([N+](=O)[O-])c2)ccc1F | 36.5% | 97% | 97.2% | 106% | 62.8% | 107% | 106% | 105% | 110% | –
N#CCCCCCn1c2ccccc2c2c3c(c4c5ccccc5n(CCCCCC#N)c4c21)C(=O)N(O)C3=O | 97.3% | 68% | 100% | 66.7% | 83.8% | 68.5% | 74.2% | – | – | 24%

Source: PubChem BioAssay (NCI)
